Sampled rows, rich in hits. Any-hit rate of the full collection: about 12%.
JMJD2A Tudor: qHTS Assay for Inhibitors of JMJD2A-Tudor Domain. AlphaScreen JMJD2A-Tudor / H3K4me3 peptide binding. 4.4% of 390,000 active. Potency, µM (top dose mostly 114 µM), for the others: at the top dose activity change, negative = inhibition, hits mostly inhibitors. AID 504339, 2011. Lysine-specific demethylase 4A (Homo sapiens), O75164; also: % is scaled to controls: 0 for no effect and ±100 for the full control effect; nearly all actives have a fitted effect of over 50% in size
G9a inh: qHTS Assay for Inhibitors of Histone Lysine Methyltransferase G9a; Histone-lysine N-methyltransferase EHMT2 (Homo sapiens), Q96KQ7; G9a H3K9 monomethylation, AlphaScreen, 2 h; 8.8% of 350,000 active; Potency, µM (top dose mostly 102 µM), inactives show top-dose activity, negative = inhibition, most hits filed as inhibitors; also: % is scaled to controls: 0 for no effect and ±100 for the full control effect; nearly all actives have a fitted effect of over 75% in size
Target sequence (Q96KQ7 913-1193 limits assumed): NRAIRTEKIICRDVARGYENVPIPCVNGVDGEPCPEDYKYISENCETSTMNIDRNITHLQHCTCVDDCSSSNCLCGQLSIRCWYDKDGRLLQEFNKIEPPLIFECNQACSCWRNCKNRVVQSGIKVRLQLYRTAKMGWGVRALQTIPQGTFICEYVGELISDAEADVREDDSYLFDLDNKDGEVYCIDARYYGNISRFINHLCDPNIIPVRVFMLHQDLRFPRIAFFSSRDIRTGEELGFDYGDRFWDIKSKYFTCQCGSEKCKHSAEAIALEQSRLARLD
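Using a bead-based AlphaScreen, monomethylated H3K9 product from 2 h room-temperature reactions (G9a 20 nM, peptide 500 nM, SAM 20 uM) was detected with 0.5 ug/mL rabbit anti-H3K9me1 antibody.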
BAZ2B block: qHTS Assay for Inhibitors of BAZ2B | Bromodomain adjacent to zinc finger domain protein 2B (Homo sapiens), Q9UIF8 | 4.4% of 360,000 active | Potency, µM (top dose mostly 114 µM), for inactives: top-dose activity change, negative = inhibition, most hits filed as inhibitors | AlphaScreen BAZ2B-H3K14Ac peptide displacement | AID 504333, 2011; also: % is scaled to controls: 0 for no effect and ±100 for the full control effect; nearly all actives have a fitted effect of over 60% in size
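BAZ2B (50 nM) with biotin-H3(5-23)K14Ac peptide (50 nM) in PBS pH 7.4, 0.01% Tween-20, preformed 30 min, then compound 30 min at room temperature; top concentration 110uM. AlphaScreen streptavidin donor/nickel chelate acceptor beads (10 ug/mL final), 20 min dark, signal read.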
Sfp inh: qHTS Assay for Inhibitors of Bacillus subtilis Sfp phosphopantetheinyl transferase (PPTase). 4'-phosphopantetheinyl transferase ffp (Bacillus subtilis), Q9F4F7. Biochemical Sfp PPTase activity, qHTS. 3.5% of 310,000 active. Potency, µM, inactives show largest response in the series, negative = inhibition, hits mostly inhibitors;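 also: the enzyme is Sfp with the accession as filed and its product quenches rhodamine fluorescence; 0% = enzyme reaction without inhibitor and -100% = no enzyme wells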
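Compounds were incubated with enzyme (final 15 nM) for 15 min at room temperature before substrate addition started the reaction. Fluorescence at 525 nm excitation, 598 nm emission was recorded immediately and after 30 minutes.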
HP1b binding inh: HTS for Inhibitors of HP1-beta Chromodomain Interactions with Methylated Histone Tails; Potency, µM (titrated, usually from 114 µM), inactives show at the top dose activity change, negative = inhibition, hits mostly inhibitors; AlphaScreen HP1-beta / biotin-H3K9me3 peptide binding; Chromobox protein homolog 1 (Homo sapiens), P83916; AID 540317, 2011; 0.56% of 390,000 active; also: nearly all actives have a fitted effect of over 70% in size
Target sequence (P83916 whole entry, looked up): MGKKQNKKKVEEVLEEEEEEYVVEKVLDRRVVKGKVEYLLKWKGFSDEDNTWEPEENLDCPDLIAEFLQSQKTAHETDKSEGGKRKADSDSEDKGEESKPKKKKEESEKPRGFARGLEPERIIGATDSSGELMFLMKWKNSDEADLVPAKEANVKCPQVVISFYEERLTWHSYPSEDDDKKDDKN
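HP1-beta protein (50 nM final) preincubated 30 min at room temperature with biotinylated H3(1-18)K9me3 peptide (50 nM) in PBS pH 7.4, 0.01% Tween-20, then compound added for 30 min. AlphaScreen streptavidin donor/nickel chelate acceptor beads (10 ug/mL final), 30 min dark, luminescence read.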
* = called active by the depositor; i = inactive; ? = inconclusive; . = not tested or not shown; [ ] = another dose, or the depositor's remark. Calls follow the shape of the dose curve; as a rule, active = well fitted curve in the direction sought with a large enough effect; inconclusive = small, poorly fitted or top-dose-only effect, or another doubt; inactive = no such curve, though single readings can be large; an effect the other way counts as inactive or inconclusive. Potency is read from the fitted curve at half-maximal effect.

SMILES	JMJD2A Tudor	G9a inh	BAZ2B block	Sfp inh	HP1b binding inh
COc1ccccc1NS(=O)(=O)c1cc(NC(=O)c2cnccn2)ccc1N1CCOCC1	-14%	.	-15%	-7%	47%
Cc1sc(NC(=O)C2CSC3(C)CCC(=O)N23)nc1-c1ccccc1 (centres undefined)	-33%	50µM*	?	.	-5%
C#CCOCCOCCOCCNc1nc(N2CCN(C(=O)[C@H](CCCCN)n3cc([C@@H](N)C(C)CC)nn3)CC2)nc(N2CCN(C(=O)[C@H](Cc3cc4ccccc4[nH]3)n3cc([C@@H](N)CC(C)C)nn3)CC2)n1 (some centres undefined)	35µM*	?	32µM*	-13%	-11%
COc1cc2c(cc1OC)CN(c1ccc([N+](=O)[O-])cc1Cl)CC2	?	?	?	-50%	-23%
CSc1ccc(CN2CCSCC2)cc1	13µM*	13µM*	79µM*	-6%	?
COc1ccc(OC)c(-n2c(=S)[nH]c3cc(C(=O)N4CCC(C(N)=O)CC4)ccc3c2=O)c1	16µM*	?	0%	-24%	57%
Cn1c(SCC#N)nnc1-c1cnccn1	-11%	1.4µM*	1%	9%	25%
COc1ccc(CCNC2CC(C)N(C)CC2C)cc1OC (centres undefined)	-3%	45µM*	4%	11%	35%
COc1ccccc1/C=C1\SC(=S)N(N2C(=O)CCCC2=O)C1=O	?	20µM*	?	1%	?
O=S(=O)(c1cccc(C(F)(F)F)c1)N1CCN(CC(O)COCc2ccccc2)CC1 (centres undefined)	13µM*	.	.	.	?
Cc1ccsc1C1NC(=O)c2c(sc3c2CCCC3)N1 (centres undefined)	?	?	-7%	45µM*	-15%
O=C(CCCCCn1c(SCc2ccncc2)nc2ccccc2c1=O)NCc1ccco1	25µM*	?	50µM*	-22%	1%
c1ccc2c(c1)OCC(c1nnc3sc(-c4cnccn4)nn13)O2 (centres undefined)	-26%	7.9µM*	5%	20µM*	-25%
COc1ccc(CCNC(=O)CN2CCC(C)CC2)cc1OC	?	?	56µM*	-5%	?
Cc1sc2nc(CSCC(=O)Nc3ccccc3C#N)[nH]c(=O)c2c1C	-17%	?	7%	79µM*	-6%
O=S(=O)(Oc1ccc(Cl)cc1)c1ccccc1	.	.	.	3%	.
Cc1c(C)c2ccc(OC(C)C(=O)N3CC[C@@]4(O)CCCC[C@H]4C3)cc2oc1=O (some centres undefined)	0%	1%[12.7 µM]	?	15%	24%
O=C(O)CCc1ccc(-c2ccccc2)n1-c1cccc(C(=O)O)c1	?	-12%[2.33 µM]	?	71µM*	15%
CCc1ccc2c(c1)NC(c1cccs1)=NC(c1ccc(F)cc1)=N2	?	?	?	.	17%
COc1ccc2[nH]cc(CCNc3ncnc4ccc(-c5ccc6c(c5)OCO6)cc34)c2c1	.	3%[0.501 µM]	.	2%	.
CC(C)(C)c1ccc(C(=O)CC(Sc2ccc(Cl)cc2)C(=O)O)cc1 (centres undefined)	9%	45µM*	-3%	20µM*	56%
CCOc1cc2[nH]c(=O)n(CCCCC(=O)NCc3ccco3)c(=O)c2cc1OCC	-13%	-7%[59 µM]	6%	-5%	4%
Nc1nc2ccc([N+](=O)[O-])cc2[nH]1	-3%	16%	-8%	13%	29%
CCN(CC)c1nc2n(c(=S)n1)CCS2	-20%	7%[59 µM]	-8%	8%	-9%
S=c1[nH]ccc2ccccc12	-17%	.	.	.	28%
SMILES	JMJD2A Tudor	G9a inh	BAZ2B block	Sfp inh	HP1b binding inh
COc1ccc(N2CCN(CC(O)COc3cc(C)ccc3C)CC2)cc1 (centres undefined)	-33%	8.9µM*	?	-10%	20%
CCC(C)(C)NC(=O)C(c1ccc(OC)cc1)N(Cc1ccccc1)C(=O)CCC(=O)Nc1cc(C)on1 (centres undefined)	-2%	5%[59 µM]	-1%	8%	19%
CCOc1ccc(N2C(=O)CC(NCCc3ccncc3)C2=O)cc1 (centres undefined)	?	3%[59 µM]	13%	-8%	27%
Cn1c(NC(=O)C(C)(C)Oc2ccc(Cl)cc2)cc(=O)n(C)c1=O	-19%	-6%	-4%	12%	42%
Cc1cccc(N2CCN(Cc3oc(CO)cc(=O)c3O)CC2)c1C	?	5%[12.7 µM]	-37%	-21%	25%
O=C(NCCCn1ccnc1)C1CC(c2cccc(Br)c2)=NO1 (centres undefined)	-20%	26%[59 µM]	-1%	8%	25%
CN(C(=O)CC1C(=O)NCCN1Cc1ccoc1)C1CCOCC1 (centres undefined)	-11%	?	-16%	5%	13%
N#CCCN(NC1=NS(=O)(=O)c2ccccc21)C(=O)c1ccccc1Br	35µM*	-3%[2.33 µM]	-1%	7%	59%
COc1cc(/C=C2\CCCc3c2nc2ccccc2c3C(=O)O)cc(Br)c1O	-10%	40µM*	?	-5%	16%
Cc1ccc(NC(=O)C(=O)NCCCN2CCCC2=O)cc1	-7%	1%	-9%	.	20%
CCOC(=O)C1CCCN(c2c(C(=O)c3ccccc3)cnc3ccccc23)C1 (centres undefined)	-30%	-10%	?	-16%	7%
Brc1cc(Br)cc(CN2CCSCC2)c1	5%	.	18%	-6%	54%
Cn1c(=O)c2nc(NCc3ccccc3)sc2n(C)c1=O	-3%	.	.	.	26%
CCCN(CCC)C1=CC(=[N+]2CCCC2)CC(C)(C)C1	?	1.8µM*	-13%	-18%	-14%
Cc1cc(C)c2c(=O)n(CC(=O)N3CCC(Cc4ccccc4)CC3)sc2n1	.	1.6µM*	1%	7.9µM*	.
O=C(Nc1cccc(C(F)(F)F)c1)Nn1cnnc1	-3%	-25%	-1%	3%	29%
COc1ccc(CCC(=O)NCCS(=O)(=O)N2CCN(c3ccccc3F)CC2)cc1	-11%	-5%[0.501 µM]	-22%	.	-2%
Cc1ccc(S(=O)(=O)N2CCN(C(=O)C(C)Cn3nc(C)c(C)c3C)CC2)cc1C (centres undefined)	-3%	50µM*	0%	23%	21%
CN(C)/C=C(\C=N\OCc1ccc(Cl)cc1Cl)C(=O)Nc1ccc(Cl)c(Cl)c1	.	27%[59 µM]	-2%	18%	.

Source: PubChem BioAssay
